Screens as filed in PubChem.
BAZ2B inh = blocks human BAZ2B; Q9UIF8; AlphaScreen BAZ2B-H3K14Ac peptide displacement; Potency, µM (doses to about 114 µM), for inactives: top-dose activity change, negative = inhibition, usual class: inhibitors; hit rate 4.4% among 360,000; AID 504333; further: on the % scale 0 is the no-effect control and ±100 the full control effect; nearly all actives have a fitted effect of over 60% in size
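Inhibition is scored as reduced AlphaScreen emission. The BAZ2B/b-H3(5-23)K14Ac complex (50 nM each) in PBS pH 7.4, 0.01% Tween-20 meets compound (up to 110 uM) for 30 min at RT before bead addition.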
PLK1 PBD block = blocks phosphopeptide binding to human PLK1 polo-box domain; hit rate 2.8% among 360,000; P53350; Plk1 PBD binding of FITC phosphopeptide, fluorescence polarization; AID 720504; Potency, µM, without a hit: max response, negative = inhibition, actives largely listed as inhibitors; further: series mostly up to about 57 µM; on the % scale 0 is the no-effect control and ±100 the full control effect; nearly all actives have a fitted effect of over 65% in size
G9a block = inhibitors of human histone lysine methyltransferase G9a; G9a H3K9 monomethylation, AlphaScreen, 2 h; Potency, µM (top dose mostly 102 µM), without a hit: at the top dose activity, negative = inhibition, most hits filed as inhibitors; hit rate 8.8% among 350,000; further: on the % scale 0 is the no-effect control and ±100 the full control effect; nearly all actives have a fitted effect of over 75% in size
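G9a (20 nM) was preincubated 15 min with compound, then reacted 2 h at room temperature with 500 nM biotin-H3K9 peptide and 20 µM SAM. Monomethyl-H3K9 detected by AlphaScreen using anti-H3K9me1 antibody.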
JMJD2A Tudor inh = blocks the human JMJD2A Tudor domain | Potency, µM (doses to about 114 µM), without a hit: at the top dose activity change, negative = inhibition, most hits filed as inhibitors | AlphaScreen JMJD2A-Tudor / H3K4me3 peptide binding | hit rate 4.4% among 390,000 | O75164 | AID 504339; further: on the % scale 0 is the no-effect control and ±100 the full control effect; nearly all actives have a fitted effect of over 50% in size
Target sequence (O75164 whole entry, looked up, the tested form may be a part): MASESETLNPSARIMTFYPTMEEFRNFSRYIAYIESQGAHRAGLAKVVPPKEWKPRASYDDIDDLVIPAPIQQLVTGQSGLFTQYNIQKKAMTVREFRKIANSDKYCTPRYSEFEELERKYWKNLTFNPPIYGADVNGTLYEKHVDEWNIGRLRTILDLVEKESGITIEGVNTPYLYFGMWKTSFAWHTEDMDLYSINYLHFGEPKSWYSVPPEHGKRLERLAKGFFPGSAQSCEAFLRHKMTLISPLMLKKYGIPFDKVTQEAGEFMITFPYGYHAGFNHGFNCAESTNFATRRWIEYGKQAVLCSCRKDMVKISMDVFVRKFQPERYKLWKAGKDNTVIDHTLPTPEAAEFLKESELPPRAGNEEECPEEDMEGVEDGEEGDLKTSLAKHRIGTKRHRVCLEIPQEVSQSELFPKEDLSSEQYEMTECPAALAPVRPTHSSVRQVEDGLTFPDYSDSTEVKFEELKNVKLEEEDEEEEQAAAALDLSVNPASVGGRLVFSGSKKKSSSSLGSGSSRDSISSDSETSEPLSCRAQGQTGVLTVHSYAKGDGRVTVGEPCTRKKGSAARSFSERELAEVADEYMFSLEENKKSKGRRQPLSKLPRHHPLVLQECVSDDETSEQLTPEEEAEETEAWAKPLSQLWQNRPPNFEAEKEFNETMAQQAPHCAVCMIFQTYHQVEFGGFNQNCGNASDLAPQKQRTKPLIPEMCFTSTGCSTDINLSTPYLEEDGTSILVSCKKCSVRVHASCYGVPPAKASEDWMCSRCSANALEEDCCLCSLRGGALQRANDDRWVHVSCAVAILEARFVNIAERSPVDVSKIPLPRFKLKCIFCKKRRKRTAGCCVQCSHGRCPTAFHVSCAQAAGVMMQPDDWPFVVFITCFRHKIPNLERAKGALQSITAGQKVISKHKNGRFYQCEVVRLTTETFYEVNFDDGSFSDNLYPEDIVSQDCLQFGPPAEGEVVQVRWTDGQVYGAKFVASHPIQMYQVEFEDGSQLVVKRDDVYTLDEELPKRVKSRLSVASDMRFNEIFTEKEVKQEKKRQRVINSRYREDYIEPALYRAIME
Sfp PPTase inh = inhibitors of Bacillus subtilis Sfp phosphopantetheinyl transferase; Q9F4F7; Biochemical Sfp PPTase activity, qHTS; Potency, µM, for the others: largest response in the series, negative = inhibition, most hits filed as inhibitors; hit rate 3.5% among 310,000; AID 1490;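 further: the enzyme is Sfp with the accession as filed and its product quenches rhodamine fluorescence; 0% = enzyme reaction without inhibitor and -100% = no enzyme wells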
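Fluorescence-quenching assay: 15 nM Sfp-PPTase preincubated 15 min at room temperature with compound, then 5 uM rhodamine-CoA and 12.5 uM BHQ-2-labelled YbbR peptide added. Fluorescence (ex 525/em 598 nm) read at start and after 30 min; difference gives rate.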
HP1b binding inh = HP1-beta chromodomain-methylated histone interaction inhibition. AlphaScreen HP1-beta / biotin-H3K9me3 peptide binding. AID 540317. hit rate 0.56% among 390,000. P83916. Potency, µM (titrated, usually from 114 µM), inactives show at the highest dose activity change, negative = inhibition, hits mostly inhibitors; further: nearly all actives have a fitted effect of over 70% in size
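HP1-beta protein (50 nM final) preincubated 30 min at room temperature with biotinylated H3(1-18)K9me3 peptide (50 nM) in PBS pH 7.4, 0.01% Tween-20, then compound added for 30 min. AlphaScreen streptavidin donor/nickel chelate acceptor beads (10 ug/mL final), 30 min dark, luminescence read.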
* = called active by the depositor; ? = inconclusive; · = not tested or not shown; [ ] = remark or other dose. Rows were chosen to be rich in hits. Some 12% of all compounds tested hit in one or more screens of this group. The call rests on the fitted dose curve; in most records, active means well fitted curve in the direction sought with a large enough effect; inconclusive means small, poorly fitted or top-dose-only effect, or another doubt; inactive means no such curve, though single readings can be large; an effect the other way counts as inactive or inconclusive. Potency means the concentration at half of the fitted maximal effect.

SMILES | BAZ2B inh | PLK1 PBD block | G9a block | JMJD2A Tudor inh | Sfp PPTase inh | HP1b binding inh
Cc1ccc(/C([O-])=C(/C(=S)NCc2ccc3c(c2)OCO3)[n+]2ccc(N(C)C)cc2)c(C)c1 | ? | ? | 50µM* | ? | 1% | -19%
Cc1[nH]nc2c1C(c1ccc(F)cc1)C(C#N)=C(N)O2 (stereo unspecified) | · | -17% | -2%[59 µM] | -18%[11.4 µM] | 13% | 34%
CC(=O)Nc1ccc(S(=O)(=O)Nc2ccc(C)c([N+](=O)[O-])c2)cc1 | · | -3% | ? | -12% | -5% | 25%
O=Cc1ccc(O)c2ncccc12 | 1.3µM* | -10% | ? | 2.8µM* | 25% | 81%
CCOC(=O)c1c(NC(=O)c2ccc(C)cc2)sc2c1CCCCC2 | 18% | · | 2%[59 µM] | 37% | · | 75%
COc1cc(C(=O)NC(C(=O)Nc2cccc(C(C)=O)c2)C(C)C)cc(OC)c1OC (stereo unspecified) | · | ? | -2% | -14%[11.4 µM] | 22% | -6%
Cc1ccc(C(=O)C(C)OC(=O)Cc2n[nH]c(=O)c3ccccc23)cc1 (stereo unspecified) | 6% | 5% | -1%[0.501 µM] | -6% | · | 16%
CC1C(=O)C(C)(C)C(=O)OC1c1ccc([N+](=O)[O-])cc1 (stereo unspecified) | -14% | -7% | 50µM* | 2% | 2% | 48%
CC(C)C(NS(=O)(=O)c1ccc2c(c1)OCCCO2)C(=O)O (stereo unspecified) | 9% | 24µM* | 1%[59 µM] | ? | 18% | ?
CCC1(C)CC2(CCCN(CCC(=O)c3ccccc3)C2)CCO1 (stereo unspecified) | 1% | ? | 50µM* | -9% | 5% | 31%
COc1cccc(C(=O)NCCSc2c(-c3ccc(F)cc3)[nH]c3ccccc23)c1OC | -22% | · | -4%[59 µM] | -27% | · | 14%
Cc1cc(C)cc(N2C(=O)CS(=O)(=O)C23C(=O)N(C)c2ccccc23)c1 (stereo unspecified) | 0%[57.1 µM] | · | ? | -17% | · | -3%
CCOC(=O)CSc1nc2c([nH]c3ccccc32)c(=O)n1-c1ccc(OC)cc1 | -4% | · | 3%[59 µM] | 20µM* | · | 6%
N#CC1=C(N)n2c(s/c(=C\c3cccs3)c2=O)=C(C#N)C1c1cccs1 (stereo unspecified) | -4% | -20% | 35µM* | -19% | 45µM* | 20%
O=C(CC1C(=O)NCCN1Cc1ccccc1)NC1CCCCC1 (stereo unspecified) | · | -18% | · | · | · | ·
CCOc1cc(/C=C2\C(=O)N(c3cccc(C(F)(F)F)c3)C(=O)c3ccccc32)ccc1O | ? | ? | ? | ? | -3% | ?
Cc1ccc(NC(=S)NCCc2ccccc2)nc1 | -32% | -2% | 1.6µM* | -20% | -9% | 22%
CCCCCc1cc(=O)oc2c(C(CCN(CC)CC)c3cc(OC)c(OC)c(OC)c3)c(OC)cc(OC)c12 (stereo unspecified) | -31% | -6% | 10%[59 µM] | ? | ? | 12%
COc1ccc(/C=N/n2c(C3CCCCC3)n[nH]c2=S)c(OC)c1 | ? | -9% | 14µM* | 40µM* | -19% | -8%
S=c1[nH]nc(COc2ccccc2)n1C1CCCCC1 | 0% | -13% | 2.5µM* | 50µM* | 4% | 9%
COc1ccc(-c2cc(=Nc3ccc(C(=O)O)cc3)c3cc(C)ccc3o2)cc1 | · | -15% | ? | ? | 17% | -4%
COc1cc(/C=N/NC(=O)c2ccc(CSc3nncn3C)cc2)cc(OC)c1O | -20% | -5% | 13µM* | -12% | -3% | 9%
O=C(/C=C/c1ccc(O)c(O)c1)OCCc1ccccc1 | · | 3% | 3.5µM* | 89µM* | ? | -24%
Nc1nonc1C(=O)NCCNCc1ccc(Cl)c(Cl)c1 | -15% | · | 4%[59 µM] | -3% | · | 49%
O=C(O)CC1c2ccccc2CCN1S(=O)(=O)c1cccs1 (stereo unspecified) | · | 2% | · | 12% | · | 25%
SMILES | BAZ2B inh | PLK1 PBD block | G9a block | JMJD2A Tudor inh | Sfp PPTase inh | HP1b binding inh
O=C(N/N=C/c1cc(Cl)cc([N+](=O)[O-])c1O)c1ccc2c(c1)OCO2 | 35µM* | -14% | ? | 79µM* | 22% | -4%
COc1ccc(C2c3c(-c4ccccc4O)n[nH]c3C(=O)N2Cc2ccco2)cc1OC (stereo unspecified) | 56µM* | -21% | -35% | ? | -9% | -24%
Cc1ncc(CO)c(CNc2ccc(Oc3ccccc3)cc2)c1O | ? | 7% | 71µM* | ? | 7% | ?
COc1cccc(C2C3=C(N=c4s/c(=C\c5cccc(O)c5)c(=O)n42)c2ccccc2CC3)c1OC (stereo unspecified) | -10% | 3% | ? | ? | 5% | ?
Cc1cccc(N(CC(=O)NC2CCCCC2)C(=O)Cn2nnc(-c3ccc(C)o3)n2)c1 | -15% | -8% | 45µM* | -17% | 1% | 11%
Cc1cc(C(C)(C)C)ccc1OCCN(C)C | 28µM* | -9% | 8.9µM* | 7.9µM* | -24% | ?
Cc1cc(C)c(S(=O)(=O)Nc2cc(Cl)c3oc4c(c3c2)C(=O)CCC4)cc1C | -4% | · | ? | -8% | · | 39%
Cc1ccc(/C=C2/Sc3ccc(C(=O)NCc4ccccn4)cc3NC2=O)cc1 | ? | -9% | 95% | -15% | -14% | 49%
Cc1c(O)ccc(C(=O)CN2CCN(Cc3ccccc3)CC2)c1O | -31% | 4% | 79µM* | 9% | -8% | 72%
C#CCOCCOCCOCCNc1nc(N2CCN(C(=O)[C@H]([C@@H](C)CC)n3cc([C@@H](N)CC(C)C)nn3)CC2)nc(N2CCN(C(=O)[C@H](CCCCN)n3cc([C@@H](N)C(C)CC)nn3)CC2)n1 (stereo partly specified) | 79µM* | -9% | -11%[12.7 µM] | 79µM* | 10% | 7%
O=C(Nc1ncc(S(=O)(=O)c2ccc([N+](=O)[O-])cc2)s1)c1ccc2ccccc2c1 | -26% | 0% | 20%[59 µM] | -18% | ? | 20%
CCN(CC)CCn1c(-c2ccccc2)nc2c(NC3CCCCC3)nc(C)nc21 | · | · | · | · | 16% | ·
O=C(/C=C/c1ccco1)N1CCN(c2ccc(F)cc2)CC1 | -28% | -1% | ? | -22% | 18µM* | -6%
CCc1ccc(OCC(=O)N/N=C(\C)c2ccc3c(c2)OCCO3)cc1 | -8% | -1% | 20% | -10% | 56µM* | 14%
COc1ccc(S(=O)(=O)N/N=C(/C)c2ccc(C)o2)cc1 | · | -19% | · | -18% | · | 12%
Cc1ccc(C2=NC(c3ccc(F)cc3)=Nc3ccc(C)cc3N2)cc1 | -10% | · | 6%[59 µM] | -18% | · | 36%
COC(=O)CCC(=O)OC1(C)C(=O)C2=CN(C3CC3)C(c3ccc(OC)cc3)=CC2=C(Br)C1=O (stereo unspecified) | · | 27µM* | · | ? | -6% | -15%
O=C(CSc1ccc2ccccc2n1)NCc1ccc2c(c1)OCO2 | 1% | 24µM* | ? | ? | -11% | -3%
Cc1cc2c(s1)c1c(C)nn(Cc3ccccc3F)c(=O)c1n2C | 6% | · | 9%[12.7 µM] | · | · | ·
CN(C)c1ncc2nc(-c3ccc(Cl)cc3)c(=O)n(-c3ccccc3)c2n1 | · | · | 1%[0.501 µM] | · | -2% | ·
